According to PubChem BioAssay:
For some of these results: Potency and affinity values are given separately. Activity calls are given as the source filed them.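 How the source made its calls, unless noted: active means primary screen active and over 50% activation in each of two duplicate runs; inactive means the rest.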

Experiments:
[1] = test system: TRPC4 beta (transient receptor potential cation channel C4), mouse; experiment: activators of mouse TRPC4 channel, confirmation, cell-based, Fluo4 calcium, HEK293 TRPC4beta/mu-opioid, duplicates, 10 µM (AID 2426;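 active means fluorescence ratio normalized to control raised more than 50% in primary screen plus both repeat runs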;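 on activation: percent rise of integrated ratio over buffer wells lacking compound which define 0%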); conditions: Fluo4 calcium fluorescence, at 10 µM; stronger effect = higher value
[2] = test system: transient receptor potential cation channel C4 beta (TRPC4), mouse; experiment: activators of mouse TRPC4 channel, confirmation, cell-based, second round, Fluo4, HEK293 TRPC4beta/mu-opioid, 1 µM (AID 2461); conditions: Fluo4 calcium fluorescence, at 1 µM; stronger effect = higher value
[3] = test system: TRPC4 (transient receptor potential cation channel C4 beta), mouse; experiment: positive allosteric modulators of mouse TRPC4, confirmation, cell-based, second round, Fluo-4, HEK293 TRPC4beta/mu-opioid, 1 µM (AID 2554;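 active means primary screen hit whose fluorescence ratio, in both repeats, exceeds the weak agonist control mean by 3 SD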); conditions: DAMGO EC20, Fluo-4 calcium flux, at 1 µM; stronger effect = higher value
[4] = test system: TRPC4 beta (transient receptor potential cation channel C4), mouse; experiment: positive allosteric modulators of mouse TRPC4, confirmation, cell-based, Fluo-4, HEK293 TRPC4beta/mu-opioid (AID 2555;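 active means primary screen hit whose calcium fluorescence ratio, in both repeats, exceeds the weak agonist control mean by 3 SD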); conditions: DAMGO EC20, Fluo-4 calcium flux, at 10 µM; stronger effect = higher value
[5] = target: Short transient receptor potential channel 4 (Mus musculus) (UniProt Q9QUQ5); experiment: inhibitors of mouse TRPC4 channel, confirmation, cell-based, Fluo4, HEK293 TRPC4beta/mu-opioid (AID 2636;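 active means calcium signal cut by more than 3 SD below the full-agonist control yet still positive, in both repeats and the earlier primary screen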); conditions: DAMGO, Fluo4 calcium flux, at 10 µM; stronger effect = higher value
Sequence of Short transient receptor potential channel 4 (Mus musculus) (Q9QUQ5 whole entry, looked up): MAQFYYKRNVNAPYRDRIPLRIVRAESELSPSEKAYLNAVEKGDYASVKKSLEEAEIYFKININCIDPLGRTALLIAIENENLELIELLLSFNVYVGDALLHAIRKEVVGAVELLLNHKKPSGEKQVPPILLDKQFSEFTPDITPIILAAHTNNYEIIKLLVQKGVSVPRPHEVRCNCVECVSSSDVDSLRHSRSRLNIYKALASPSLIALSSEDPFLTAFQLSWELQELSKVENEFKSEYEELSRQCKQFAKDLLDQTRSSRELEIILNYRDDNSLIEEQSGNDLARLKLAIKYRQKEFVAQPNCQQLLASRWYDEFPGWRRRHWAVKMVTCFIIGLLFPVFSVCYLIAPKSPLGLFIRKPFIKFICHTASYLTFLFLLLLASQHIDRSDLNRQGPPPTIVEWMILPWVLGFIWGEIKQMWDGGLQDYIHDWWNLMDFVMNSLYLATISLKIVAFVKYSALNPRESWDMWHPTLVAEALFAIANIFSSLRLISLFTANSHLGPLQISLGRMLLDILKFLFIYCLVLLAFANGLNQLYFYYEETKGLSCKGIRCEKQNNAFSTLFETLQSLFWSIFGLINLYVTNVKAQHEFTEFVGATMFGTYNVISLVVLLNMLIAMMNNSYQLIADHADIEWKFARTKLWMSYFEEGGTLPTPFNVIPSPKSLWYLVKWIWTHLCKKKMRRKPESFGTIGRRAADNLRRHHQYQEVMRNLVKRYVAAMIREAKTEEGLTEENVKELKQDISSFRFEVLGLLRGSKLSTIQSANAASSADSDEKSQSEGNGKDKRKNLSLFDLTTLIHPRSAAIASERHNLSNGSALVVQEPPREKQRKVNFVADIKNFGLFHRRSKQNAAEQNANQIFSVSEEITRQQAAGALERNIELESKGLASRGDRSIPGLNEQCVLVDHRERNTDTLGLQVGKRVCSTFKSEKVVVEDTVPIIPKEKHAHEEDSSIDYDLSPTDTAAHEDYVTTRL

[6] = target: Short transient receptor potential channel 4 (Mus musculus) (UniProt Q9QUQ5); experiment: inhibitors of mouse TRPC4 channel, confirmation, cell-based, second round, Fluo4, HEK293 TRPC4beta/mu-opioid, 1 µM (AID 2637;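 active means calcium signal ratio cut to more than 3 SD under the fully stimulated control mean yet still positive, in both repeats and the primary screen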); conditions: Fluo4 calcium flux, DAMGO, at 1 µM; stronger effect = higher value
[7] = target: Short transient receptor potential channel 4 (Mus musculus) (UniProt Q9QUQ5); experiment: mouse TRPC4 channel activators, dose response, cell-based, HEK293 TRPC4/mu-opioid, Fluo-4 calcium (AID 434937;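 active means primary screen activator hit with a dose response curve and TRPC4 channel activation at any tested dose; inactive means no activation, no dose response, or not a primary hit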)
[8] = target: Short transient receptor potential channel 4 (Mus musculus) (UniProt Q9QUQ5); experiment: TRPC4 positive allosteric modulators, dose response, cell-based, HEK293 TRPC4/mu-opioid, Fluo-4 calcium, EC20 DAMGO (AID 434941;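 active means earlier screen potentiator hit that boosts the TRPC4 ion channel at some dose, with a dose response; inactive means no potentiation, no dose response, or not a prior hit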;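 further: calcium entry triggered by an EC20 dose of DAMGO at the co-expressed mu-opioid receptor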)
[9] = target: Short transient receptor potential channel 4 (Mus musculus) (UniProt Q9QUQ5); experiment: mouse TRPC4 channel inhibitors, dose response, cell-based, HEK293 TRPC4/mu-opioid, Fluo-4 calcium (AID 434942;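 active means primary screen inhibitor hit that blocks the TRPC4 channel at some tested dose, yielding a dose curve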)
[10] = target: Short transient receptor potential channel 6 (Mus musculus) (UniProt Q61143); experiment: inhibition of mouse TRPC6 channel, confirmation, selectivity assay for TRPC4 inhibitor project, cell-based, HEK293, membrane potential dye, duplicate (AID 434948;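 active means active in primary screen and both duplicates, each dropping signal beyond three positive-control SD with fluorescence still positive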); conditions: HEK293 TRPC6, membrane potential dye fluorescence, at 10 µM, stimulated with maximal-effect acetylcholine; stronger effect = higher value
Sequence of Short transient receptor potential channel 6 (Mus musculus) (Q61143 whole entry, looked up): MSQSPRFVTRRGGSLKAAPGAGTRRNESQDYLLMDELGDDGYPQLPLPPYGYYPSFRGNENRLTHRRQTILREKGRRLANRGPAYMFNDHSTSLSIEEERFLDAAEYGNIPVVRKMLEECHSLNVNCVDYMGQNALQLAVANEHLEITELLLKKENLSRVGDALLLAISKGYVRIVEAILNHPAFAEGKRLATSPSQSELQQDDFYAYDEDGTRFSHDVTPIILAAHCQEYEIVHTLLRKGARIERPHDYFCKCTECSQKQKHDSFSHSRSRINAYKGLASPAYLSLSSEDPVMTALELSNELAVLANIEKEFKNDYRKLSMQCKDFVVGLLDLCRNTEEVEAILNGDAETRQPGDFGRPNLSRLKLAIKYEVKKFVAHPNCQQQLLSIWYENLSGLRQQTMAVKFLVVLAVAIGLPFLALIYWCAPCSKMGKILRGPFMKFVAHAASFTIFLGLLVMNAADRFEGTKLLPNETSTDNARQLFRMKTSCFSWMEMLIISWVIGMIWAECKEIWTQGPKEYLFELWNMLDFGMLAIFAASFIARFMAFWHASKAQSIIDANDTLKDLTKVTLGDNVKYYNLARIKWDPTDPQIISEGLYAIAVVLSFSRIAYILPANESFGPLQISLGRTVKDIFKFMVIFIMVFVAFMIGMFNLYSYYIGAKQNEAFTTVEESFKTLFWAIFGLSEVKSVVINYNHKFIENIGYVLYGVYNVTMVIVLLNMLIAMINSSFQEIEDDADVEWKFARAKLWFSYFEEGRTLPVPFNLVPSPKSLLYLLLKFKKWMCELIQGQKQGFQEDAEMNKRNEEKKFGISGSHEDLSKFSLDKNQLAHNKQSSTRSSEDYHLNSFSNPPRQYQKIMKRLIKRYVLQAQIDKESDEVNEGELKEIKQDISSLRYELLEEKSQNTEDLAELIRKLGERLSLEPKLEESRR

[11] = target: Short transient receptor potential channel 6 (Mus musculus) (UniProt Q61143); experiment: activation of mouse TRPC6 channel, confirmation, selectivity assay for TRPC4 activator project, cell-based, HEK293, membrane potential dye, duplicate (AID 434950;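 active means membrane potential signal rise above negative control mean plus 3 SD in both duplicates, also active in the earlier TRPC4 screen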;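 on activation: 0% = buffer only wells and 100% = acetylcholine maximal-effect wells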); conditions: HEK293 TRPC6, membrane potential fluorescence, at 10 µM; stronger effect = higher value
[12] = target: Short transient receptor potential channel 6 (Mus musculus) (UniProt Q61143); experiment: TRPC6 potentiation by TRPC4 potentiator hits, confirmation, selectivity assay for TRPC4 potentiator project, HEK293 cells, membrane potential dye, duplicate (AID 434952;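 active means compound raising the membrane signal above positive-control mean plus 3 SD in both repeats, and a primary screen hit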); conditions: HEK293 TRPC6, membrane potential dye fluorescence, at 10 µM, maximal acetylcholine added after compound; stronger effect = higher value
[13] = target: Short transient receptor potential channel 4 (Mus musculus) (UniProt Q9QUQ5); experiment: calcium flux activators in TRPC4/5HT1a cells, counter-screen for TRPC4 activator project, cell-based, second counter screen, HEK293 TRPC4/5HT1a, Fluo-4 (AID 434977;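 active means calcium signal rise above buffer-control mean plus 5 SD in both duplicates, and also a hit in the primary screen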;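 on activation: plate controls were assay buffer for no effect and maximal serotonin response for full effect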); conditions: Fluo-4 calcium flux, at 10 µM; stronger effect = higher value
[14] = calcium flux inhibitors in TRPC4/5HT1a cells, confirmation, counter-screen for TRPC4 inhibitor project, cell-based, second counter screen, HEK293 TRPC4/5HT1a, Fluo-4 (AID 434978;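 active means primary screen active whose calcium signal fell more than 3 SD beyond the full-serotonin control mean in both duplicate plates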;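 further: serotonin given first at submaximal then at maximal dose after compound preincubation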); conditions: Fluo-4 calcium flux, at 10 µM, serotonin added to trigger calcium flux; stronger effect = higher value
[15] = test system: TRPC4 (mouse), co-expressed with 5HT1a in HEK293; experiment: calcium flux potentiators in TRPC4/5HT1a cells, confirmation, counter-screen for TRPC4 potentiator project, cell-based, second counter screen, HEK293 TRPC4/5HT1a, Fluo-4 (AID 434979;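 active means signal rise over 3 SD above mean of control wells given weak agonist, in both repeats and first screen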); conditions: Fluo-4 calcium flux, at 10 µM, serotonin added at its EC20 dose; stronger effect = higher value
[16] = calcium flux activation in mu-opioid HEK293 cells, confirmation, counter-screen for TRPC4 activator project, cell-based, HEK293 mu-opioid receptor line (AID 449723;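 active means hit in primary screen, with calcium signal over 5 SD above buffer well mean in both duplicates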;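 further: counter screen cells carry the mu-opioid receptor alone and lack TRPC4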); conditions: Fluo-4 calcium fluorescence, at 10 µM; stronger effect = higher value
[17] = calcium flux enhancement in mu-opioid HEK293 cells, confirmation, counter-screen for TRPC4 allosteric potentiator project, cell-based, HEK293 mu-opioid receptor line (AID 449724;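 active means calcium signal rise more than 3 SD above the low-dose agonist control mean, in both duplicate plates and the primary screen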); conditions: Fluo-4 calcium flux, at 10 µM, compound added before EC20 DAMGO stimulus; stronger effect = higher value

COc1ccc(CCn2c(=S)[nH]c3cc(C(=O)N4CCOCC4)ccc3c2=O)cc1OC
inactive: outcome [1] | outcome [2] | outcome [3] | outcome [4] | outcome [5] | outcome [6] | outcome [7] | outcome [8] | outcome [9] | outcome [10] | outcome [11] | outcome [12] | outcome [13] | outcome [14] | outcome [15] | outcome [16] | outcome [17]

Cc1cc(C)c(S(=O)(=O)N2CCN(C)CC2)c(C)c1
active: potentiation [3] 9% | potentiation [15] 12.4%
inactive: outcome [1] | outcome [2] | outcome [4] | outcome [5] | outcome [6] | outcome [7] | outcome [8] | outcome [9] | outcome [10] | outcome [11] | outcome [12] | outcome [13] | outcome [14] | outcome [16] | outcome [17]

O=C(Nc1ccc(Cl)c(Cl)c1)N(CCCN1CCOCC1)Cc1cccs1
inactive: outcome [1] | outcome [2] | outcome [3] | outcome [4] | outcome [5] | outcome [6] | outcome [7] | outcome [8] | outcome [9] | outcome [10] | outcome [11] | outcome [12] | outcome [13] | outcome [14] | outcome [15] | outcome [16] | outcome [17]

CCOCCCn1cnc2c(c1=O)c1nc3ccccc3nc1n2-c1ccc(C)cc1
inactive: outcome [1] | outcome [2] | outcome [3] | outcome [4] | outcome [5] | outcome [6] | outcome [7] | outcome [8] | outcome [9] | outcome [10] | outcome [11] | outcome [12] | outcome [13] | outcome [14] | outcome [15] | outcome [16] | outcome [17]

Cc1ccc(S(=O)(=O)NC(=O)N2CCN(Cc3c(F)cccc3Cl)CC2)cc1
active: potentiation [15] 15.3%
inactive: outcome [1] | outcome [2] | outcome [3] | outcome [4] | outcome [5] | outcome [6] | outcome [7] | outcome [8] | outcome [9] | outcome [10] | outcome [11] | outcome [12] | outcome [13] | outcome [14] | outcome [16] | outcome [17]

COc1ccc(-c2cc(C(=O)N3CC(C)CC(C)C3)c3ccccc3n2)cc1 (stereo not drawn)
inactive: outcome [1] | outcome [2] | outcome [3] | outcome [4] | outcome [5] | outcome [6] | outcome [7] | outcome [8] | outcome [9] | outcome [10] | outcome [11] | outcome [12] | outcome [13] | outcome [14] | outcome [15] | outcome [16] | outcome [17]

CCCn1c(N)c(C(=O)CSc2n[nH]c(-c3ccc(C)cc3)n2)c(=O)[nH]c1=O
inactive: outcome [1] | outcome [2] | outcome [3] | outcome [4] | outcome [5] | outcome [6] | outcome [7] | outcome [8] | outcome [9] | outcome [10] | outcome [11] | outcome [12] | outcome [13] | outcome [14] | outcome [15] | outcome [16] | outcome [17]

CC1CCCCC1NC(=O)c1cc2ccccc2o1 (stereo not drawn)
inactive: outcome [1] | outcome [2] | outcome [3] | outcome [5] | outcome [6] | outcome [7] | outcome [8] | outcome [9] | outcome [10] | outcome [11] | outcome [12] | outcome [13] | outcome [14] | outcome [16] | outcome [17]
active: potentiation [4] 46% | potentiation [15] 42.2%

O=C(N/N=C/c1ccccc1F)NC1CCCCC1
inactive: outcome [2] | outcome [5] | outcome [6] | outcome [7] | outcome [8] | outcome [9] | outcome [10] | outcome [12] | outcome [14] | outcome [16] | outcome [17]
active: activation [1] 85% | potentiation [3] 12% | potentiation [4] 77% | activation [11] 36.5% | activation [13] 17.8% | potentiation [15] 107%

Cc1ccc(C(=O)NNC(=O)C2CSC3(C)CCC(=O)N23)cc1 (stereo not drawn)
active: potentiation [15] 7.03%
inactive: outcome [1] | outcome [2] | outcome [3] | outcome [4] | outcome [5] | outcome [6] | outcome [7] | outcome [8] | outcome [9] | outcome [10] | outcome [11] | outcome [12] | outcome [13] | outcome [14] | outcome [16] | outcome [17]

CCN(CC)CCN(Cc1cc2ccc(C)cc2[nH]c1=O)C(=S)Nc1ccccc1C(=O)OC
active: inhibition [5] 85%
inactive: outcome [1] | outcome [2] | outcome [3] | outcome [4] | outcome [6] | outcome [7] | outcome [8] | outcome [9] | outcome [10] | outcome [11] | outcome [12] | outcome [13] | outcome [14] | outcome [15] | outcome [16] | outcome [17]

C/C=C/Cn1c(SCCCc2ccccc2)nc2c1c(=O)[nH]c(=O)n2C
inactive: outcome [1] | outcome [2] | outcome [5] | outcome [6] | outcome [7] | outcome [8] | outcome [9] | outcome [10] | outcome [11] | outcome [12] | outcome [13] | outcome [14] | outcome [16] | outcome [17]
active: potentiation [3] 12% | potentiation [4] 27% | potentiation [15] 88.5%

CCCc1ccc(OCc2ccc(C(=O)N3CCSCC3)o2)cc1
inactive: outcome [1] | outcome [2] | outcome [3] | outcome [5] | outcome [6] | outcome [7] | outcome [8] | outcome [9] | outcome [10] | outcome [11] | outcome [12] | outcome [13] | outcome [14] | outcome [16] | outcome [17]
active: potentiation [4] 36% | potentiation [15] 30.2%

Cc1cc2oc(C(=O)N(Cc3ccco3)C3CCS(=O)(=O)C3)cc(=O)c2cc1Cl (stereo not drawn)
inactive: outcome [1] | outcome [2] | outcome [3] | outcome [5] | outcome [6] | outcome [7] | outcome [8] | outcome [9] | outcome [10] | outcome [11] | outcome [12] | outcome [13] | outcome [14] | outcome [16] | outcome [17]
active: potentiation [4] 66% | potentiation [15] 70.9%
